What all share (design): scale not given: direction of the effect not stated beside the values
In assay [1] the target is Protein translocase subunit SecA (Escherichia coli (strain K12)) (UniProt P10408). The assay can be described thus: Assay to Identify E. coli SecA ATPase Inhibitors. The assay is classed as functional. The following applies: 30 µM.
The target in assay [2] is T1, Ubiquitin-activating enzyme e1, putative (Leishmania donovani (strain BPK282A1)) (UniProt E9BSI1).
T1 sequence (whole entry): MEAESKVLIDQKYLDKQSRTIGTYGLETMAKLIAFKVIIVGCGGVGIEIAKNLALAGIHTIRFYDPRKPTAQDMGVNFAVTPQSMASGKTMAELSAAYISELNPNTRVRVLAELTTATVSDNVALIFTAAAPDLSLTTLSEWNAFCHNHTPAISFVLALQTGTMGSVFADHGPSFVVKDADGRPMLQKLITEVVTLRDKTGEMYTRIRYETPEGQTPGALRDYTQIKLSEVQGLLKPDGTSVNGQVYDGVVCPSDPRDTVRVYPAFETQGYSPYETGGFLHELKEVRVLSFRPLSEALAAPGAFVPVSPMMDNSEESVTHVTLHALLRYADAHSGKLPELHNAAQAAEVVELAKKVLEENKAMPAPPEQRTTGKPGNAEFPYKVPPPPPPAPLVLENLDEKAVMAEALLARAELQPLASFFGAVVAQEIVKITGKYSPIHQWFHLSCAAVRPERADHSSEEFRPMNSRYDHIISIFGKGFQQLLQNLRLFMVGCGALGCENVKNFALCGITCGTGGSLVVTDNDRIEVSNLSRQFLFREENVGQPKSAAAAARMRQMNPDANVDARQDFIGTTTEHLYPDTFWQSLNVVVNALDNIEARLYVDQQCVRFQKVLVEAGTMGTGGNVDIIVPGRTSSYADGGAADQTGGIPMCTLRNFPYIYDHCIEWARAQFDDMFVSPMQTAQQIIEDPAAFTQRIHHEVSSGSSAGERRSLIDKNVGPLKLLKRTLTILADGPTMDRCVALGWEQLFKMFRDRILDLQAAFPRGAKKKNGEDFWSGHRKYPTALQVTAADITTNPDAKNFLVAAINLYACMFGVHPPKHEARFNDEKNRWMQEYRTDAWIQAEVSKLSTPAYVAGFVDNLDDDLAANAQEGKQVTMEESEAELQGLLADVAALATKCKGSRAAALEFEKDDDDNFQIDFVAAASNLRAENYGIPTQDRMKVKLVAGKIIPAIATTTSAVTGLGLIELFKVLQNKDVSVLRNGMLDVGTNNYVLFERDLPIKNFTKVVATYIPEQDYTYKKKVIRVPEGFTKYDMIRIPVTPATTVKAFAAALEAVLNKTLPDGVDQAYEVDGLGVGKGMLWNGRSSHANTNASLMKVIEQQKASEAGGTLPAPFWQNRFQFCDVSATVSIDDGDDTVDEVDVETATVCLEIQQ
As to the kind of experiment: Leishmania donovani Ubiquitin Activating Enzyme (LdE1). It is filed as functional. The following applies: 30 µM.

For assay [3], the target named is AMP-activated protein kinase, AMPK (Homo sapiens) (UniProt P54646+O43741+P54619+Q9UGJ0+Q9Y478+Q13131+Q9UGI9). As to the kind of experiment: AMP-dependent Kinase enzyme assay. An in vitro enzyme assay that detects ADP turnover that is directly proportional to AMPK activity. This uses naive AMPK that is activated during the assay with MK-8722. The assay is classed as functional. The settings on record: 30 µM.

For assay [4], the target named is Sialic acid-binding Ig-like lectin 9 (Homo sapiens) (UniProt Q9Y336). The assay can be described thus: Hs-Siglec9 ALPHAscreen SOP 20170721. The following applies: 10 µM.
For a further assay, the system named is Trypanosoma cruzi. As to the kind of experiment: Trypanosoma cruzi phosphomannomutase and mannose-1-phosphate guanylyltransferase assay. The assay is classed as functional. The settings on record: 10 µM.
The target of assay [5] is T2, Arginase-2, mitochondrial (Homo sapiens) (UniProt P78540).
T2 sequence (whole entry): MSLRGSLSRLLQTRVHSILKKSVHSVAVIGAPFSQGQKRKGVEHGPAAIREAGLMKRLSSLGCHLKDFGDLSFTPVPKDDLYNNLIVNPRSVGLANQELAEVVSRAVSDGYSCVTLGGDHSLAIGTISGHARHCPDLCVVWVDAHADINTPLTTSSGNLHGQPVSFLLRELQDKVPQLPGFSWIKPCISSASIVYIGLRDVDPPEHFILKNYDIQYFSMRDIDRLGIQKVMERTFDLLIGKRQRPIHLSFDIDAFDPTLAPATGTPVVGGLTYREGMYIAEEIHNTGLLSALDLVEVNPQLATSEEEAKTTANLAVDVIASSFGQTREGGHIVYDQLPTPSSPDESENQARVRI
As to the kind of experiment: in vitro enzyme assay to detect the production of urea directly proportional to the activity of Arginase II. Note: in the data most compounds retested in dose-response had high values. It is filed as functional. The settings on record: 33.3 µM.

Assay [6] concerns the target T3, Proteasome subunit beta (Trypanosoma cruzi) (UniProt O96673).
T3 sequence (whole entry): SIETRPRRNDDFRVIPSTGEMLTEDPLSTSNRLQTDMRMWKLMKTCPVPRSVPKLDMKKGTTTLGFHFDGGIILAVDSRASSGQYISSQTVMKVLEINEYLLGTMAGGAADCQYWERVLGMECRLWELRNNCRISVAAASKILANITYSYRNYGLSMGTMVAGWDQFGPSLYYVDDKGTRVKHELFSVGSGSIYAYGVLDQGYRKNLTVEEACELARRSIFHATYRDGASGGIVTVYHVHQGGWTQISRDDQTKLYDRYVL
As to the kind of experiment: Trypanosoma cruzi proteasome chymotrypsin-like activity (TcProtChymo) assay. Note: in the data most compounds retested in dose-response had high values. It is filed as functional. The following applies: 9.37 µM.

For another assay, the species on record is Homo sapiens. As to the kind of experiment: To identify inhibition of the IFN signalling (Jak-Stat) pathway via expression of an eGFP reporter gene under the control of an IFN-stimulated response element (ISRE) containing MxA promoter. It is filed as functional. The settings on record: 30 µM. On the technique in general: Reporter assays use an easily measured gene product as a stand-in for the process of interest.

For assay [7], the target named is T4, Tyrosyl-tRNA synthetase, putative (Trypanosoma cruzi (strain CL Brener)) (UniProt Q4DSP6).
T4 sequence (whole entry): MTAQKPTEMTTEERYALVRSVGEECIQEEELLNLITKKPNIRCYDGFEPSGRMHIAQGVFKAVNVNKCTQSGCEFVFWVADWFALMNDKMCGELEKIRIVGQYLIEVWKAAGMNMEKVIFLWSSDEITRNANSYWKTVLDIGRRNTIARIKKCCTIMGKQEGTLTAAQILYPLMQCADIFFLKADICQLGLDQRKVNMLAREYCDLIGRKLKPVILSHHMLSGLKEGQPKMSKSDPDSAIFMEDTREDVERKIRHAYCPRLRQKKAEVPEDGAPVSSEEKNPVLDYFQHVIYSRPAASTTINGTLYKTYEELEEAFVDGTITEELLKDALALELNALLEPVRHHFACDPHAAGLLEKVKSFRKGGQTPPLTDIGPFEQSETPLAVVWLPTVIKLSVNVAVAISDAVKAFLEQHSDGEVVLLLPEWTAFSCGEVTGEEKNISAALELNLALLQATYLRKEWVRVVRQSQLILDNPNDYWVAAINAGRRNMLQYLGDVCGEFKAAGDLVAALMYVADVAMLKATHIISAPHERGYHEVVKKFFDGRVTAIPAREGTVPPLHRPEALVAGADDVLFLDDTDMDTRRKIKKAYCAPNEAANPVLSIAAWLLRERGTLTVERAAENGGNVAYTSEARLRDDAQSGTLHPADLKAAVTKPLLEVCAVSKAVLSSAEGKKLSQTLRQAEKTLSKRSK
As to the kind of experiment: Trypanosoma cruzi tyrosyl tRNA synthetase (TcYRS) _High Tyrosine SOP. Note: in the data most compounds retested in dose-response had high values. It is filed as functional. The settings on record: 30 µM.

Assay [8] deals with T4, Tyrosyl-tRNA synthetase, putative (Trypanosoma cruzi (strain CL Brener)). As to the kind of experiment: Trypanosoma cruzi tyrosyl tRNA synthetase (TcYRS) SOP. It is filed as functional. The settings on record: 30 µM.
The target in assay [9] is Chromo domain-containing protein 1 (Saccharomyces cerevisiae (strain ATCC 204508 / S288c) (Baker's yeast)) (UniProt P32657). The assay can be described thus: ScCHD-1 Enzyme Inhibition Assay. Note: in the data most compounds retested in dose-response had high values. The assay is classed as functional. The settings on record: 30 µM.

For 11 compounds, Percent Effect results are on record in ChEMBL document CHEMBL3988442, “University of Dundee, Small-Polar-MMV Screening Library” (2021).

The structures appear in SMILES notation. For some of these results: Measured potencies and affinities stand elsewhere.

Chain of Chromo domain-containing protein 1 (Saccharomyces cerevisiae (strain ATCC 204508 / S288c) (Baker's yeast)) (P32657 whole entry, the tested form may be a part): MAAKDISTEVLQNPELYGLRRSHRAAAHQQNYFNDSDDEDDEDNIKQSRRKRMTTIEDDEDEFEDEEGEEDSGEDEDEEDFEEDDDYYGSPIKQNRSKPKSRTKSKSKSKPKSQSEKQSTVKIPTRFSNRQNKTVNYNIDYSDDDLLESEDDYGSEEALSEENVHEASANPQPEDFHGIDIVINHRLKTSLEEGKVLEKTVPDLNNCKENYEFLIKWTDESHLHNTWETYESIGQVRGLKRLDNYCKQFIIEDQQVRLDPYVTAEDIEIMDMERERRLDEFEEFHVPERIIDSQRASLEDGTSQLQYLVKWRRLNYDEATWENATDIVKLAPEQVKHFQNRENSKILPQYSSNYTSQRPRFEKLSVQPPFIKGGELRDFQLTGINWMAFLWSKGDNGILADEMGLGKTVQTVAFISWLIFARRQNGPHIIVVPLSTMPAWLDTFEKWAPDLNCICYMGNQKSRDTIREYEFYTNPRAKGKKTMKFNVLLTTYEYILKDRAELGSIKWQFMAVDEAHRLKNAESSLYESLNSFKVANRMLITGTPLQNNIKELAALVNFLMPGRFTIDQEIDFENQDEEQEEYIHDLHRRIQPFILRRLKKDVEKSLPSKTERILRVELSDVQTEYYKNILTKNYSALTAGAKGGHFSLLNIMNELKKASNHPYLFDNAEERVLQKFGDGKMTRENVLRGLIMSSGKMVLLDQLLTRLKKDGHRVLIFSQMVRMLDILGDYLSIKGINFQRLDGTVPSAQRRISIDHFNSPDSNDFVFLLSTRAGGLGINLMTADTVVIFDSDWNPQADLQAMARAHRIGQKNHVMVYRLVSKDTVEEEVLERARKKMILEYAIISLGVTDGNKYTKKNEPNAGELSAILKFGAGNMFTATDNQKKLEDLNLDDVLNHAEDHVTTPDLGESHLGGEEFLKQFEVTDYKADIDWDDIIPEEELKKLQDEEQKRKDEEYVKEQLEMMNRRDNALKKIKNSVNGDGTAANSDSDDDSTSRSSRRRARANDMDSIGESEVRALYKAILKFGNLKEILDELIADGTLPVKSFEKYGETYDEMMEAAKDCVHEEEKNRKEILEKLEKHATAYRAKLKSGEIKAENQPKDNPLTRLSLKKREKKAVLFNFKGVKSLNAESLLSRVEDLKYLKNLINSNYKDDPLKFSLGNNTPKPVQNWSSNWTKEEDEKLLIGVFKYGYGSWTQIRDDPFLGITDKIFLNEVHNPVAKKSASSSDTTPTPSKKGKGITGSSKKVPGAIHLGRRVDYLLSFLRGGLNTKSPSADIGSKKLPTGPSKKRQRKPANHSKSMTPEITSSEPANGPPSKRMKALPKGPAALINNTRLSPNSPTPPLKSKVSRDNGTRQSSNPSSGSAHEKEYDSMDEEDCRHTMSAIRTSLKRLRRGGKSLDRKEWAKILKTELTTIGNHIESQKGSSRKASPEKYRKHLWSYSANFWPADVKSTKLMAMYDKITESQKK
Chain of Sialic acid-binding Ig-like lectin 9 (Homo sapiens) (Q9Y336 whole entry): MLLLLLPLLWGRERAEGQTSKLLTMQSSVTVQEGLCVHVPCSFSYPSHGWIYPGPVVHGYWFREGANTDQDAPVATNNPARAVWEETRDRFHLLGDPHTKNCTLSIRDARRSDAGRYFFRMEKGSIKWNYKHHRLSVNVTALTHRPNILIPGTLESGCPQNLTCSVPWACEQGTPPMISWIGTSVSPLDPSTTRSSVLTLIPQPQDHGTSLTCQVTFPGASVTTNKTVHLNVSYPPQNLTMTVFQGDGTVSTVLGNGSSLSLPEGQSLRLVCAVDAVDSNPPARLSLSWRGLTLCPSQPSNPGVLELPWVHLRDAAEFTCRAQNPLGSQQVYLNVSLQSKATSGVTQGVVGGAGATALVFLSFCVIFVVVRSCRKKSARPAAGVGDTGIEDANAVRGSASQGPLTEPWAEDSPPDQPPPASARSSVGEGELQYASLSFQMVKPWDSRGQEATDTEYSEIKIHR
Chain of Protein translocase subunit SecA (Escherichia coli (strain K12)) (P10408 whole entry): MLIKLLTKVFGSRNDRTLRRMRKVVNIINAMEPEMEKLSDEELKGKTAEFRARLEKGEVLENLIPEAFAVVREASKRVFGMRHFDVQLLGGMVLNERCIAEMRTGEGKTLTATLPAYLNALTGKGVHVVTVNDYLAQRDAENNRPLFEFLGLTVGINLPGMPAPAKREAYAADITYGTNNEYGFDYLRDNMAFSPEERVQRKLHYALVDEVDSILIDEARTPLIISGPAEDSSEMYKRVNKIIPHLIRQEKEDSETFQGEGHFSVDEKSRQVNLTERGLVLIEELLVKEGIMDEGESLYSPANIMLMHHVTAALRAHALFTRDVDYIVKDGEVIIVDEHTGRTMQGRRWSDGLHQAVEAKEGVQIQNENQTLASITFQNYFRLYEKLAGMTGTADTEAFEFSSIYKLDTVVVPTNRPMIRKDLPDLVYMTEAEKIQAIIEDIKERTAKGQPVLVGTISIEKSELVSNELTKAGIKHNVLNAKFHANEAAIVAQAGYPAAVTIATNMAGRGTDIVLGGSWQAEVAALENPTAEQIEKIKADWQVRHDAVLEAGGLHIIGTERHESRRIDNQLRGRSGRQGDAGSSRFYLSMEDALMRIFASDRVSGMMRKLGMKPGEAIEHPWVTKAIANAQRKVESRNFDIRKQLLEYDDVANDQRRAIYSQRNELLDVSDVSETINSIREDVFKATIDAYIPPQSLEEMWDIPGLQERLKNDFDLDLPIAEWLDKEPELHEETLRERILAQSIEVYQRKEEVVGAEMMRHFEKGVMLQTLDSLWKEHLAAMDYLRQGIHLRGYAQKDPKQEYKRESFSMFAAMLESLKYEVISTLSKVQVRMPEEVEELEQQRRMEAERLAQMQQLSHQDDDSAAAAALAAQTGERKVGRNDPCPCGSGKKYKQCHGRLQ

Consider `CC(O)CN1CCN(C(=O)CN(C)c2ccc(Cl)cn2)CC1` (stereo unspecified), for which the Percent Effect is -0.0278% in assay [1]; -2.7% in assay [2]; -4.09% in assay [3]; 7.01% in assay [4]; -1.93% in the assay on Trypanosoma cruzi; -2.38% in assay [5]. For the same compound, the Percent Effect in assay [6] was 14.8%; in the assay listed under Homo sapiens it was 14.1%; in assay [7], 4.76%; in [8] it was 7.32%; in [9], -3.67%.
With `Cc1cn2c(n1)CCC(NC(=O)c1nc(C)ncc1Cl)C2` (stereo unspecified), the Percent Effect in assay [1] is -5.44%; in [2], 7.79%; in assay [3], 5.82%; in assay [4], 3.39%; with Trypanosoma cruzi, 4.41%; in assay [5], 1.05%. Further, the Percent Effect in assay [6] was 8.49%; in the assay listed under Homo sapiens, -7.16%; in assay [7], 4.76%; in assay [8] it was 18.8%; in assay [9] it was -23.3%.
As to `Cc1cccnc1NC(=O)C(C)Cn1nc(C(F)(F)F)cc1C` (stereo unspecified), the Percent Effect is -1.64% in [1]; -4% in [2]; 2.53% in assay [3]; 4.76% in [4]; -3.73% in the assay on Trypanosoma cruzi; -1.94% in [5]. Further, the Percent Effect in assay [6] was 11.8%; in the assay listed under Homo sapiens it was -10.4%; in assay [7], 3.17%; in assay [8], 2.56%; in assay [9] it was -1.89%.
As to `CC(=O)c1cccc(OCCCC(=O)N(C)Cc2cccc(O)c2)c1`, the Percent Effect in [1] is -2.9%; in [2], 2.7%; in assay [3], 5.1%; in assay [4] it was 4.56%; with Trypanosoma cruzi it was 0.193%; in assay [5], 4.29%. Besides, the Percent Effect is 3.28% in [6]; 8.19% in the assay filed under Homo sapiens; -0.529% in assay [7]; 0% in assay [8]; -3.66% in assay [9].
Turning to `CN1CCN(C(=O)c2nc3c(o2)CN(C(=O)c2cccnc2)C3)CC1`, the Percent Effect in assay [1] was -2.08%; in [2], 0%; in [3] it was -4.16%; in assay [4], 2.81%; in the assay on Trypanosoma cruzi, -1.28%; in assay [5], -5.52%. For the same compound, the Percent Effect in assay [6] was 14%; in the assay filed under Homo sapiens, 2.22%; in [7] it was 1.07%; in assay [8], 8.64%; in [9], 1.76%.
For `Cc1nnc(NC(=O)NCc2cccnc2N(C)C)s1`, the Percent Effect in assay [1] was -3.62%; in assay [2] it was 13%; in [3], -1.32%; in [4], 4.98%; in the assay with Trypanosoma cruzi, 5.24%; in assay [5], 4.27%. Further, the Percent Effect in [6] is 11.2%; in the assay listed under Homo sapiens it was 4.88%; in [7], 6.8%; in assay [8], 21.9%; in assay [9], -9.15%.
For the compound `CCCS(=O)(=O)N1CCC2(CN(c3cnn(C)c3)C(=O)CN2C)C1` (stereo unspecified), the Percent Effect in assay [1] was 1.02%; in assay [2], 10.8%; in [3], 5.11%; in assay [4], -11.2%; in the assay with Trypanosoma cruzi, -4.69%; in assay [5], 0.833%. Moreover, the Percent Effect was 20.4% in assay [6]; 6.16% in the assay listed under Homo sapiens; 6.93% in assay [7]; 8.54% in assay [8]; 1.55% in assay [9].
Turning to `O=C(NCCc1csc(N2CCCC2)n1)N(C1CCCC1)C1CC1`, the Percent Effect is 0.399% in [1]; -5.33% in [2]; -9.08% in assay [3]; 16% in assay [4]; -1.66% in the assay on Trypanosoma cruzi; 2.08% in [5]. Also, the Percent Effect in assay [6] is 27.4%; in the assay filed under Homo sapiens, 6.62%; in assay [7], 12.6%; in assay [8], 11.1%; in assay [9], -6.87%.
Regarding `c1cncc(-c2ccc3c(c2)C2(CC3)CCN(c3nncs3)CC2)c1`, the Percent Effect was -0.421% in assay [1]; 0% in [2]; 3.46% in assay [3]; 8.96% in [4]; 5.56% in the assay with Trypanosoma cruzi; 1.6% in assay [5]. The Percent Effect in [6] amounted to 14.5%; in the assay filed under Homo sapiens, 47.4%; in assay [7], 14.6%; in [8] it was 8.64%; in assay [9], 2.02%.
Regarding `CCOc1ncccc1NC(=O)N1CCN(c2cccc(C)c2C)CC1`, the Percent Effect was -0.972% in assay [1]; 10.8% in assay [2]; 2.83% in assay [3]; -3.7% in assay [4]; -10.1% in the assay with Trypanosoma cruzi; 5.36% in assay [5]. Further, the Percent Effect in [6] worked out at 4.49%; in the assay filed under Homo sapiens it was 15.3%; in assay [7], 3.96%; in assay [8], 13.4%; in assay [9], 1.36%.
In the case of `CC(=O)c1ccc(N2CCCC(CO)(CCOc3ccccc3)C2)nc1` (stereo unspecified), the Percent Effect in assay [1] is -1.73%; in assay [2], 10.4%; in [3], 4.96%; in assay [4] it was 15.7%; in the assay on Trypanosoma cruzi, 6.39%; in [5] it was -22.1%. Also, the Percent Effect in [6] was 19.5%; in the assay listed under Homo sapiens, 65.7%; in assay [7], 5.38%; in assay [8], 16.1%; in assay [9], -2.3%.
